Reference: the supplement of paper PMC10503962

Each compound was assayed on Trichuris muris adult worms (assay: mean motility score (Paragon pixel variance) of adult worms (arbitrary units); higher = more motile worms, i.e. less anthelmintic effect; extreme values may be limits of the assay). Settings: 100 µM; 24 h.
In short: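 Single adult Trichuris muris worms, collected from infected NOD SCID mice, were placed in 96-well plates with 100 μL RPMI-1640 plus antibiotics and drug at 100 μM (1% v/v DMSO), then kept at 37°C and 5% CO2 for 24 h. Plates were filmed on an automated phenotyping platform (200 frames, 100 ms apart). Motility score came from Paragon pixel-variance analysis, averaged across replicate wells. Each drug had three worms in three wells, run on three separate occasions, with vehicle and positive controls.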

Row | SMILES | mean motility score
1 | C=CC(=O)N1CCC[C@@H](n2nc(-c3ccc(Oc4ccccc4)cc3)c3c(N)ncnc32)C1 [ibrutinib] | 433
2 | O=C(O)[C@@H](O)[C@H](O)C(=O)O [tartaric acid] | 3400
3 | COc1ccc(-c2ccc3cc(C(=O)O)ccc3c2)cc1C12CC3CC(CC(C3)C1)C2 [adapalene] | 3410
4 | COc1cc2nc(N3CCN(C(=O)C4CCCO4)CC3)nc(N)c2cc1OC.Cl (centres undefined) [terazosin hydrochloride] | 2970
5 | Cl.N=C(N)NC(=O)c1nc(Cl)c(N)nc1N [amiloride hydrochloride] | 2260
6 | COC(=O)C1=C(C)NC(C)=C(C(=O)OC)C1c1ccccc1[N+](=O)[O-] [nifedipine] | 1260
7 | CC[C@H](Nc1ncnc2[nH]cnc12)c1nc2cccc(F)c2c(=O)n1-c1ccccc1 [idelalisib] | 3590
8 | CC(C)(C(=O)c1cccnc1)c1cccnc1 [metyrapone] | 3950
9 | Cc1onc(-c2ccccc2)c1-c1ccc(S(N)(=O)=O)cc1 [valdecoxib] | 3610
10 | Cc1ccc(N(C=C2NCCN2)c2cccc(O)c2)cc1 [phentolamine] | 2960
11 | CCCCc1nc(Cl)c(CO)n1Cc1ccc(-c2ccccc2-c2nn[nH]n2)cc1 [losartan] | 3650
12 | N[C@@H](CC(=O)O)C(=O)O [aspartic acid] | 3610
13 | COc1cc2c(Oc3ccc4[nH]c(C)cc4c3F)ncnc2cc1OCCCN1CCCC1 [cediranib] | 0
14 | C[C@]12CC[C@@H]3c4ccc(O)cc4CC[C@H]3[C@@H]1CCC2=O [estrone] | 2280
